TbPYK inhibitor = T. brucei pyruvate kinase inhibition | TbPYK enzyme, Kinase-Glo Plus ATP luminescence, 45 min | Potency, µM (highest dose often 76.8 µM), inactives show at the top dose activity, negative = inhibition, most hits filed as inhibitors | 410,000 compounds, 0.12% hits | AID 624173; also: potency is read from the fitted curve at half-maximal effect; % is scaled to controls: 0 for no effect and ±100 for the full control effect; nearly all actives have a fitted effect of over 50% in size
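Assay buffer: 50 mM TEA pH 7.2, 100 mM KCl, 10 mM MgCl2, 0.05% BSA, 0.01% Tween-20. Pyruvate kinase from T. brucei plus substrate met compound, then ADP (130 uM final). Luminescence was read post 45 min RT.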
RE007 growth inh = less growth of the S. pombe RE007 Vpr strain. S. pombe RE007 Vpr strain, BacTiter-Glo ATP luminescence, 24 h. Potency, µM (highest dose often 92.2 µM), for inactives: top-dose activity change, negative = less growth, usual class: inhibitors. 360,000 compounds, 0.21% hits; active = well fitted falling curve with a large enough effect; inconclusive = small, poorly fitted or top-dose-only effect; inactive = no such curve, though single readings can be large or run the other way; also: potency is read from the fitted curve at half-maximal effect; % is scaled to controls: 0 for no effect and ±100 for the full control effect; nearly all actives have a fitted effect of over 50% in size
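Fission yeast strain RE007, carrying one chromosomally integrated HIV-1 vpr copy, was seeded at OD 0.01 in PMG+AL medium with 23 nL pinned compound. After 24 h at 30 °C and 99% humidity, viability was read by BacTiter-Glo luminescence.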
CHX counter = counter-screen for Shiga toxin inhibitors: cycloheximide protein synthesis inhibition; cell reporter, cycloheximide protein synthesis inhibition counterscreen; 300,000 compounds, 12% hits; AID 2314; max response, %; in the data active = max response mostly above about 13%, no sharp cut-off; inactive = mostly below about 14%; also: read at 38.3 µM for the half of the compounds with a filed dose; 0% is about no effect
FBPA Giardia inh = inhibitors of Giardia lamblia fructose-1,6-bisphosphate aldolase; purified Giardia FBPA; 290,000 compounds, 0.71% hits; Potency, µM (series often up to 59.6 µM), without a hit: at the highest dose activity, negative = inhibition, most hits filed as inhibitors; also: potency is read from the fitted curve at half-maximal effect; % is scaled to controls: 0 for no effect and ±100 for the full control effect; nearly all actives have a fitted effect of over 55% in size
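Giardia FBPA (40 nM reagent) was preincubated 10 min at RT with compound (up to 57.5 uM final), then substrate plus GAPDH/TPI/NAD/arsenate coupling system with diaphorase/resazurin was added; resorufin fluorescence (525/598 nm) was read after 20 min.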
Shiga toxin inh = inhibitors of Shiga toxin in Vero cells. Vero cells, Shiga toxin protein synthesis inhibition reporter. 290,000 compounds, 9.2% hits. inhibition, % at 38.7 µM. AID 2315; in the data active = inhibition mostly above about 28%, no sharp cut-off; inactive = mostly below about 43%; also: 0% is about no effect
LmPK inhibitor = blocks Leishmania mexicana pyruvate kinase activity; Potency, µM (highest dose often 57.5 µM), without a hit: at the highest dose activity change, negative = inhibition, hits mostly inhibitors; 290,000 compounds, 0.37% hits; AID 1721; purified LmPK, Kinase-Glo ATP luminescence, 1 h; also: potency is read from the fitted curve at half-maximal effect; % is scaled to controls: 0 for no effect and ±100 for the full control effect
Target sequence (Q27686 whole entry, looked up): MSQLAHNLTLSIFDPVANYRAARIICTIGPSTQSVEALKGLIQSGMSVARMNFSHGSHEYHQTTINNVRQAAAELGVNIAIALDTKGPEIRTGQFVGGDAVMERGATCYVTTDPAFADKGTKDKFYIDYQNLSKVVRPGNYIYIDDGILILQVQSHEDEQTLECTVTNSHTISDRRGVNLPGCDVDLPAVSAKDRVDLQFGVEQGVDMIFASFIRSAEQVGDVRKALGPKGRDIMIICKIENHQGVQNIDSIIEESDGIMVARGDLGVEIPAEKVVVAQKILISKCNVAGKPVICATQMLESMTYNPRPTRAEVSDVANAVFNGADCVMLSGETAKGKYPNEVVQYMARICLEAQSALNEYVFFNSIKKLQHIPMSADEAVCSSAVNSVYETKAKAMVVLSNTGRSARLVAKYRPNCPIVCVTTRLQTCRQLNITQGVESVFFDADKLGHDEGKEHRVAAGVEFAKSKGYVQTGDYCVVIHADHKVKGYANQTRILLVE
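Purified LmPK (0.1 nM) converted ADP (0.1 mM) to ATP with PEP (0.5 mM) in imidazole buffer pH 7.2 with KCl and MgCl2, 1 h at room temperature. ATP was read by Kinase-Glo luminescence; data normalized to uninhibited and no-enzyme controls.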
Starred values were filed as active, the others as inactive; ? = inconclusive; / = no result given; + = active, no number; [ ] = another dose, or the depositor's remark. This is one part of a sample in which hits are shown more often than they occur. Unless noted, calls follow the shape of the dose curve; as a rule, active = well fitted curve in the direction sought with a large enough effect; inconclusive = small, poorly fitted or top-dose-only effect, or another doubt; inactive = no such curve, though single readings can be large; an effect the other way counts as inactive or inconclusive.

SMILES	TbPYK inhibitor	RE007 growth inh	CHX counter	FBPA Giardia inh	Shiga toxin inh	LmPK inhibitor
O=C(CSc1ccc(Cl)cc1)NNC(=O)c1ccco1	-4.5%	7.8%	10.3	/	-7.9	-12.1%
CCc1nonc1NC(=O)c1oc2c(C)c(C)ccc2c1C	0.9%	1.5%	2.3	0.3%	2.8	1.0%
COc1ccc(OCCOc2ccccc2[N+](=O)[O-])cc1	-14.4%	7.7%	38.7*	-2.9%	25.6	-0.9%
CC(=O)c1ccc(NC(=O)c2noc3c2CSc2ccccc2-3)cc1	1.1%	/	/	/	/	/
C=CCNC(=O)C1CC(=O)N(c2ccc(OCc3ccccc3Cl)cc2)C1 (configuration not stated)	-0.8%	18.0%	33.3*	-5.8%	33.2*	-13.4%
Cc1cc(/C([O-])=C(/C(=S)Nc2ccc(F)cc2)[n+]2ccccc2)c(C)n1Cc1ccccc1Cl	10.8%	-3.2%	9.5	-10.7%	-5.2	3.0%
O=C(Nc1ccc2c(c1)CCC2)c1cnccn1	0.5%	-9.4%	45.9*	-1.5%	108.9*	?
O=C(Cn1cc(C(F)(F)F)cc(Cl)c1=O)NCc1ccc(F)cc1	9.8%	17.7%	23.0	9.7%	87.5*	1.2%
CCCCNC(=O)C1CCC(CNS(=O)(=O)c2ccc(Cl)cc2)CC1 (configuration not stated)	3.5%	/	/	/	/	/
S=C(Nc1ccccc1)Nc1ccc2cn[nH]c2c1	-1.4%	13.8%	46.1*	?	55.1*	-2.0%
COc1ccc(/C(O)=C2/C(=O)C(=O)N(CCN3CCOCC3)C2c2ccccn2)cc1 (configuration not stated)	-9.3%	-1.0%	33.2*	?	54.3*	5.5%
CCCCOc1ccc(-c2nnn(C(C)(C)C(=O)OC)n2)cc1	2.8%	-19.1%	32.0*	-5.2%	56.7*	-0.5%
Cc1ccc(CC2CC(=O)N(c3nc4ccccc4n3C)C2=O)cc1 (configuration not stated)	0.6%	-0.2%	-1.9	-18.8%	-17.1	3.8%
O=C(Nc1cccc(Cl)c1)c1cnccn1	-4.0%	-5.5%	15.5*	0.1%	/	7.9%
O=C(NCc1cccs1)c1noc2c1CCCC2	5.7%	?	14.8*	0.2%	36.7	-4.0%
Nc1ccccc1C(=O)NNc1c2ccccc2nc2ccccc12	-6.8%	-4.5%	18.6*	-8.4%	111.0*	-15.6%
Cc1ccccc1OCC(=O)NC1=NCCS1	-1.2%	-19.5%	29.2*	0.5%	31.9*	?
Cc1ccc(C)c(OCC(=O)N2CCc3ccccc3C2)c1	-14.9%	9.1%	13.2*	3.5%	25.5	1.7%
O=C(CSc1nccc(=O)[nH]1)c1cc2ccccc2o1	-12.4%	-12.2%	34.2*	-3.0%	47.4*	-8.1%
O=C1C(=O)N(CCN2CCOCC2)C(c2ccccn2)/C1=C(/O)c1ccc(F)cc1 (configuration not stated)	?	-8.9%	9.8	?	15.0	7.3%
COc1ccc(-c2noc(CSc3nnc(-c4ccncc4)n3-c3ccc(C)cc3)n2)cc1OC	3.8%	/	/	/	/	/
O=C(/C=C/c1ccc(OC(F)F)cc1)Nc1cccc(S(=O)(=O)N2CCOCC2)c1	6.0%	2.2%	24.5*	/	41.3*	1.4%
COc1ccc(NC(=O)c2ccc3snnc3c2)cc1OC	-3.4%	/	/	/	/	/
Nc1cc(C(F)(F)F)ccc1OCC1CCCO1 (configuration not stated)	0.1%	-21.6%	25.6*	5.4%	20.9*	-1.3%
CCCCN(CCCC)CC(O)c1cc(Cl)cc2c1-c1ccc(Cl)cc1/C2=C/c1ccc(Cl)cc1 (configuration not stated)	-14.6%	/	/	/	/	/
O=C(NCCCN1CCc2ccccc2C1)Nc1ccc(Br)cc1	-15.9%	-11.5%	22.6*	?	-9.0	3.0%
CC(=O)Nc1cccc(Oc2ccc3c(c2)C(=O)NC3=O)c1	-2.6%	-15.8%	22.0*	-20.0%	/	11.5%
COc1ccc(Cl)cc1Nc1nnc(-c2ccncc2)s1	-11.9%	24.5%	-3.2	-10.0%	-2.5	-10.2%
CC(=O)c1ccc(N2CCN(C(=O)c3noc4c3CSc3ccccc3-4)CC2)cc1	3.1%	1.7%	16.8*	-0.2%	13.4	2.2%

Screening data as filed in PubChem.
